Experimental data reported in PubChem BioAssay (NCI).
Compounds without any hit were thinned out: in the full panel of roughly 83,000, 20% have a hit.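 Single-concentration screen, 48 h exposure, 96-well plates. Endpoint: percent growth. Below 10 = active.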 Values without a mark were called inactive. Active and inactive are the calls of the source.

Tests used:
Assay in all cases: NCI-60 one-dose screen, 48 h (100 = growth as untreated, 0 = no growth, -100 = all killed)
Conditions in all cases: 10 µM unless noted
SK-MEL-2 melanoma = test system: SK-MEL-2 melanoma
SN12C renal = test system: SN12C renal
UO-31 renal = test system: UO-31 renal
TK-10 renal = test system: TK-10 renal
ACHN renal = test system: ACHN renal
CAKI-1 renal = test system: CAKI-1 renal
A498 renal = test system: A498 renal
MOLT-4 leukemia = test system: MOLT-4 leukemia
EKVX NSCLC = test system: EKVX NSCLC
CCRF-CEM leukemia = test system: CCRF-CEM leukemia

| Structure (SMILES) | growth (SK-MEL-2 melanoma) | growth (SN12C renal) | growth (UO-31 renal) | growth (TK-10 renal) | growth (ACHN renal) | growth (CAKI-1 renal) | growth (A498 renal) | growth (MOLT-4 leukemia) | growth (EKVX NSCLC) | growth (CCRF-CEM leukemia) |
| --- | --- | --- | --- | --- | --- | --- | --- | --- | --- | --- |
| CC(C)CC(NC(=O)C(CCCN=C(N)N)NC(=O)OCc1ccccc1)C(=O)NC(CNC(=O)/C=C/c1ccccc1)C(C)C (stereo unspecified) | 113% | 99.6% | 93% | 107% | 91.9% | 90% | 103% | 97.5% |  |  |
| COC(=O)C1(C)COP(=O)(NC23CC4CC(CC(C4)C2)C3)OC1 (stereo unspecified) |  | 113% | 87.2% | 96.7% | 103% | 103% | 103% | 109% | 98.4% | 98.2% |
| C/C(=N\OC(=O)Nc1cccc(Cl)c1)c1ccccc1 | 106% | 95% | 82.8% | 109% | 101% |  | 42.8% | 89.9% |  | 89.1% |
| COc1ccc(C2C3=C(COC3=O)N(CCO)c3cc(OC)c(OC)cc32)cc1 (stereo unspecified) |  | 102% | 90.8% | 93.4% | 99.8% | 108% | 103% | 88.2% | 86.2% | 95.8% |
| O=C(C(Br)C(Br)c1ccccc1)C(Br)C(Br)c1ccccc1 (stereo unspecified) | -28.7% (active) | -30.5% (active) | -96.6% (active) | -87.9% (active) | -96% (active) |  | 84.6% | -43.4% (active) |  | -43.8% (active) |
| COc1ccc(C2=CC(c3ccc(OC)cc3Br)N3C=CSC3=N2)cc1 (stereo unspecified) | 109% | 57.6% | 37.7% | 72% | 71.4% |  | 72.2% | 36.7% |  | 26.9% |
| C[C@@H]1C[C@H](N)C[C@H](c2ccncc2NC(=O)c2ccc(F)c(-c3c(F)cccc3F)n2)C1 |  | 58.2% | 25.3% | 67.6% | 60.5% | 27.7% | 35.9% | 9.29% (active) | 74.9% |  |
| Cc1ccccc1N1C(c2ccccc2)=NNC12C=CC(=O)c1c(O)cccc12 (stereo unspecified) |  | 62.2% | 57.5% | 116% | 81.7% | 96.9% | 76.4% | 101% | 79.7% | 119% |
| CC(=O)Nc1ccc(Cl)cc1Cl |  | 101% | 76.2% | 112% | 106% | 73.4% | 116% | 71.3% | 89.9% | 145% |
| C=C1NC(=O)C(C(C)CC)NC(=O)C2CSCC(NC(=O)CCC(=O)O)C(=O)NC(Cc3ccccc3)C(=O)NC(C)C(=O)NC(CC(C)CC)C(=O)NC(C(=O)NC(Cc3ccccc3)C(=O)N3CCCC3C(=O)N2)C(C)OC(=O)C(CO)NC(=O)C(C(O)COC)N(C)C(=O)C(C(C)C)NC(=O)C(CC(C)CC)NC1=O (stereo unspecified) |  | 31.4% [6 µM] | 57.4% [6 µM] | 60.2% [6 µM] | 37.4% [6 µM] | 33.1% [6 µM] | -11.8% [6 µM] (active) | 16.9% [6 µM] | 30.4% [6 µM] | 18.6% [6 µM] |
| O=C1OCC2=C1C(c1cccc(Br)c1)c1cc3c(cc1N2CCO)OCCO3 (stereo unspecified) |  | 26.7% | 18.1% | 62.7% | 33.8% | 15% | -11% (active) | 20.5% | 44.1% | 9.31% (active) |
| COc1cccc(NC(=O)c2c(-c3ccccc3)c(-c3ccccc3)n[nH]c2=O)c1 | 134% | 96.7% | 86.7% | 120% | 94% |  | 96.9% | 67.8% |  |  |
| COc1cc(Nc2ccnc3ccc(Br)cc23)cc(OC)c1OC |  | 41.5% | 40.2% | 56.8% | 37.6% | 31.9% | -7.03% (active) | 32.1% | 53.4% | 32.8% |
| NC(=S)N/N=C(/c1cccs1)C1CC1 | 160% | 82.6% | 76.2% | 124% | 83.9% | 98.8% | 106% | 29.2% |  |  |
| COc1ccc(-c2nc(-c3cc(OC)cc(OC)c3)[nH]c2-c2ccc(OC)cc2)cc1 | 29.4% | 70.6% | 36.1% | 62.2% | 41.3% |  | 66% | 14.2% |  | 11.1% |
